# The panel holds about 83,000 compounds, 20% with a hit somewhere; the sample as a whole holds those more often.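 Single-dose data. Exposure time 48 hours. Values below 10 considered active.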 Values without a mark were called inactive. Active and inactive are the calls of the source.
# Test system: MDA-MB-468 breast
# Assay: NCI-60 one-dose screen, 48 h (100 = growth as untreated, 0 = no growth, -100 = all killed)
# Conditions: 10 µM unless noted
row,SMILES,growth
1,O=C(NNC(=O)c1ccncc1)Nc1ccc([N+](=O)[O-])cc1,106%
2,COc1cc(C2CC(=O)Nc3c2cc(Br)c2ccccc32)cc(Br)c1OC (stereo not given),3.67% (active)
3,CCOC(=O)c1c(Nc2ccccc2)nn2c(-c3ccccc3)ccnc12,98%
4,CN1CCN(c2nc(Nc3ccc(O)cc3)nc3ccccc23)CC1,75.2%
5,COc1ccc(C(C)=O)cc1S(N)(=O)=O,99.4%
6,CN(C)CCCOc1ccc(NC2=C(Cl)C(=O)C(Nc3ccc(OCCCN(C)C)cc3)=C(Cl)C2=O)cc1,-57.2% (active)
7,CN1CCOCCOCCOc2ccccc2NC(=O)c2nc(cnc2N)-c2ccc(cc2)S1(=O)=O,41.4%
8,O=C(O)c1cc(C(F)(F)F)cc(C(F)(F)F)c1,109%
9,CNc1nc2ncn(C)c2c(=O)[nH]1,101%
10,COc1ccc(Cn2c(Br)c3c(c2Br)-c2nc(NC(=O)c4ccc(OC)cc4)sc2CC3)cc1,83.5%
11,Oc1ccccc1/C=N/Nc1nc(N/N=C/c2ccccc2O)nc(N2CCOCC2)n1,39.2%
12,COc1cc(-c2n/c(=C\c3c(O)[nH]c4ccc(Cl)cc34)cc3c2=Nc2ccccc2-3)cc(OC)c1OC,30.5%
13,COc1cc(-c2c3c(nc4c2c(C)nn4-c2ccccc2)-c2ccccc2C(=O)C3=O)cc(OC)c1OC,88.9%
14,O=C(Nc1nc(-c2ccccc2Cl)cs1)c1cc(-c2ccc(Cl)cc2)nc2ccc(Cl)cc12,89.4%
15,CCN1CCN(CCNc2nccc(-c3c(-c4ccc(F)c(O)c4)nc4occn34)n2)S1(=O)=O,23.5%

# Source: PubChem BioAssay (NCI)
